# Screening data from PubChem BioAssay.
# DT40 TDP1 CPT = growth inhibition of DT40 Tdp1-/-;hTDP1 cells with camptothecin (screen for TDP1 inhibitors) | chicken DT40 Tdp1-/-;hTDP1 cells + 20 nM CPT, ATP luminescence, 48 h | Potency, µM (series often up to 46.2 µM), for inactives: top-dose activity change, negative = growth inhibition, hits mostly inhibitors | 420,000 tested, 12% active | AID 686979; further: potency means the concentration at half of the fitted maximal effect; nearly all actives have a fitted effect of over 55% in size
#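 Chicken DT40 Tdp1-/- cells stably complemented with human TDP1 were seeded at 400 cells/well in medium containing 20 nM camptothecin, exposed to pin-transferred compounds, and grown at 37 °C for at least 48 hr. Viability was read as ATP luminescence.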
# HT1080 IDH1KD tx = kills HT-1080 cells with IDH1 knockdown | HT-1080 IDH1 knockdown viability, ATP luminescence, 48 h | Potency, µM (series often up to 46.1 µM), for the others: at the top dose activity, negative = toxicity, actives largely listed as cytotoxic | 360,000 tested, 2% active;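 further: potency means the concentration at half of the fitted maximal effect; 0% = DMSO wells and -100% = cell-free medium wells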
#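 IDH1KD HT-1080 cells, 750/well, RPMI + 5% FBS; compound pinned after 2 h settling; 48 h, 37 °C; CellTiter-Glo luminescence; % activity normalised to DMSO and no-cell wells; curves fitted, classed by r2 and efficacy.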
# ELG1 DNA repair = inhibitors of ELG1-dependent DNA repair in HEK293T cells | HEK293T ELG1-luciferase reporter, luminescence, 16 h; DNA damage induced by 5-fluorouridine | Potency, µM (series often up to 46.1 µM), for inactives: top-dose activity change, negative = inhibition, actives largely listed as inhibitors | 330,000 tested, 2.3% active | AID 504467; further: potency means the concentration at half of the fitted maximal effect; nearly all actives have a fitted effect of over 55% in size
#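 In this reporter screen, reduction of luminescence relative to DMSO vehicle indicated activity. Compounds and 5-fluorouridine were added together to 2,000 cells per well, incubated for 16 hr at 37 °C, then developed with ONE-Glo.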
# IL1B secr inh = blocks inflammasome-driven IL-1 beta release; 360,000 tested, 4.7% active; AID 743279; activity change, % at 57.5 µM; THP-1 LPS/ATP IL-1B secretion, AlphaLISA, 16 h; hits give low values; in the data active means activity change below about -50%; inconclusive means mostly about -30% to -49%
#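 Secreted IL-1B measured by AlphaLISA bead assay after 16 h compound exposure of THP-1 cells; compounds (final up to 57.5 uM) added 1 h before LPS (250 ng/mL) and ATP (1.25 mM) stimulation; lower signal means less secretion.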
# HT1080-NT tox = kills 2HG-producing HT-1080-NT fibrosarcoma cells | 360,000 tested, 1.6% active | AID 686970 | HT-1080-NT fibrosarcoma viability, CellTiter-Glo ATP luminescence, 48 h | Potency, µM (highest dose often 46.1 µM), inactives show top-dose activity, negative = less viability, hits mostly cytotoxic;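 further: NT is the 2HG producing partner of a matched IDH1 knockdown line; potency means the concentration at half of the fitted maximal effect; 0% = DMSO-treated cells and -100% = media-only wells without cells; nearly all actives have a fitted effect of over 55% in size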
#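 Luminescent CellTiter-Glo readout after 48 hours of compound exposure at 37 degrees C defined viability of HT-1080-NT cells. Activity was normalized to DMSO wells and cell-free media wells; concentration-response curves were fitted and assigned curve classes.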
# TDP1 cell noCPT = qHTS for Inhibitors of human tyrosyl-DNA phosphodiesterase 1 (TDP1): qHTS in cells in absence of CPT. Potency, µM (titrated, usually from 46.2 µM), for inactives: top-dose activity change, negative = growth inhibition, most hits filed as inhibitors. 420,000 tested, 15% active. DT40 Tdp1-/- hTDP1 cells, no CPT, ATP luminescence, 48 h; further: potency means the concentration at half of the fitted maximal effect; nearly all actives have a fitted effect of over 55% in size
#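 Growth of hTDP1-complemented DT40 Tdp1-knockout cells is measured by ATP luminescence after at least 48 hr compound exposure at 37 °C, with DMSO substituting for the 20 nM CPT used in the parallel screen.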
# * marks the source's active call; other numbers are inactive results; ? = inconclusive; . = not tested or not shown; [ ] = dose if it differs, or a comment. Shown are actives, neighbours in structure and some others; about 19% of the full set was active somewhere. Unless noted, the call rests on the fitted dose curve; in most records, active means well fitted curve in the direction sought with a large enough effect; inconclusive means small, poorly fitted or top-dose-only effect, or another doubt; inactive means no such curve, though single readings can be large; an effect the other way counts as inactive or inconclusive. Unless noted, on the % scale 0 is the no-effect control and ±100 the full control effect.
SMILES,DT40 TDP1 CPT,HT1080 IDH1KD tx,ELG1 DNA repair,IL1B secr inh,HT1080-NT tox,TDP1 cell noCPT
COc1ccc(-n2c(=O)c3ccccc3n(Cc3cccc(C)c3)c2=O)cc1,?,.,.,.,.,-20.3%
CCOc1ncccc1C(=O)Nc1ccc(S(=O)(=O)NC2=NCCCCC2)cc1,6.7%,17.1%,7.1%,?,8.6%,-24.2%
CC(C)N1CC(=O)N2CSCC2C1=O (stereo not given),0.5%,26.9%,.,28.9,25.1%,-0.9%
Cc1occc1C(=O)N/N=C/C=C\c1ccccc1[N+](=O)[O-],?,19.4%,?,-14.5,29.2%,-28.3%
CC1CCc2c(sc3ncn4c(SCC(=O)NCc5ccco5)nnc4c23)C1 (stereo not given),?,8.9%,11.2%,4.4,0.6%,20.6µM*
COc1cccc(CNC(=S)Nc2ccc3c(c2)c(=O)n(C)n3Cc2ccccc2)c1,?,0.2%,.,-10.6,25.0%,?
CCCSc1nc2c(c(=O)[nH]1)C(c1ccc(O)c(OCC)c1)CC(=O)N2 (stereo not given),-16.3%,.,.,.,.,-13.4%
COc1ccc(/C=C2\SC(=S)N(CCCC(=O)N3CCOCC3)C2=O)cc1,?,-14.6%,.,-9.5,-5.7%,?
CCN1CCN(C(=O)c2cnn(-c3ccc(F)cc3F)c2C2CCN(C(=O)OC(C)(C)C)CC2)CC1,-2.1%,.,.,.,.,-2.2%
Cc1ncc(CN2CCCC(C(=O)Nc3ccc(-n4ccnc4C)cc3)C2)cn1 (stereo not given),-2.5%,4.0%,23.0%,11.2,1.0%,12.8%
C=CCNC(=O)CSc1nnc(C(CC)N(C)C)n1C1CCCCC1 (stereo not given),12.8%,11.1%,10.8%,5.7,5.9%,15.4%
Cc1cccc(N2C(=O)N(Cc3cc(=O)n4ccccc4n3)c3ccccc3S2(=O)=O)c1,?,.,.,.,.,25.9µM*
CC(=O)Nc1ccc(NC(=O)C(C)OC(=O)CCCOc2ccc(Cl)cc2C)cc1 (stereo not given),-16.6%,-16.0%,17.4%,35.9,-3.9%,-25.2%
Cc1ccc(OCc2cc(C(=O)N(C)Cc3cnn(-c4ccccc4C)c3)no2)cn1,11.6µM*,20.6µM*,?,-9.0,18.4µM*,18.4µM*
COc1cc(CNc2ccc3[nH]c(=O)[nH]c3c2)ccc1OCc1cccc(C)c1,?,-26.8%,?,-75.6*,?,?
COc1cc2nc(C3CCC3)n(NC(=O)c3ccco3)c(=O)c2cc1OC,0.6%,1.7%,-16.0%,-57.3*,8.4%,2.9%
CCOCCCNC(=O)C(NC(=O)c1ccccc1O)c1ccc(Cl)cc1 (stereo not given),-7.1%,-2.0%,9.5%,-4.5,-10.2%,-16.6%
COc1ccc(C(CNC(=O)c2sccc2C)N2CCOCC2)cc1 (stereo not given),?,0.4%,?,4.3,0.1%,-19.4%
O=c1c2ccccc2nc(/C=C/c2cc(Br)ccc2O)n1CCCO,?,?,?,-100.5*,?,16.4µM*
COc1ccc(C(=O)NC2CCCc3ccccc32)c(OC)c1OC (stereo not given),18.4µM*,?,-23.3%,13.1,?,20.6µM*
CNC(=O)c1sc(N2N=C3/C(=C/c4ccccc4)CCCC3C2c2ccccc2)nc1C (stereo not given),?,?,?,-12.3,-2.0%,12.6µM*
COc1cc(/C=N/Nc2nncc3ccccc23)cc(OC)c1OC,20.6µM*,-3.6%,?,-29.9,-4.6%,11.6µM*
CCCCn1c(-c2ccc(Br)cc2F)nc2c1c(=O)[nH]c(=O)n2CC(C)C,20.6µM*,-24.4%,?,-68.4*,?,23.1µM*
CCC1CCCCN1CCCNC(=O)c1ccc2c(c1)N(Cc1cccc(C)c1)C(=O)c1ccccc1S2(=O)=O (stereo not given),16.4µM*,.,.,.,.,?
COc1cccc(CNC(=O)CN2C(=O)CSc3ccc(S(=O)(=O)N(C)C)cc32)c1,?,.,.,.,.,-28.9%
SMILES,DT40 TDP1 CPT,HT1080 IDH1KD tx,ELG1 DNA repair,IL1B secr inh,HT1080-NT tox,TDP1 cell noCPT
CC(=O)NC(c1ccccc1)c1nc(-c2cc(F)cc(F)c2)cs1 (stereo not given),-10.0%,-15.9%,.,?,-5.7%,-15.0%
Cc1oc(-c2ccoc2)nc1CN(CC1CCC(=O)N1)C(C)C (stereo not given),9.1%,-17.8%,12.1%,1.8,0.2%,-5.1%
O=C(NC(=S)NNC(=O)c1ccccc1O)c1ccc([N+](=O)[O-])cc1,25.9µM*,-9.1%,?,-21.7,-6.7%,14.6µM*
N#CCCn1c(=O)cnc2cnc(N3CCNCC3)nc21,10.8%,.,.,.,.,-5.6%
CCC(C)NC(=O)c1cc(Sc2cccc(Cl)c2)nc2ccccc12 (stereo not given),16.4µM*,.,.,.,.,14.6µM*
Cc1ccc(CCNC(=O)C2CCCN(C(=O)c3cc4sccc4n3C)C2)cc1 (stereo not given),-28.6%,-20.6%,?,-26.2,0.0%,?
O=c1c2oc3ccccc3c2ncn1Cc1ccc(Br)cc1,-7.8%,.,.,.,.,-16.5%
CCOC(=O)C1=CCN(S(=O)(=O)c2ccc(C)cc2)C1c1ccc(C)cc1 (stereo not given),?,-15.0%,.,87.3,-18.1%,?
CN(Cc1ccccc1F)C(=O)c1ccccc1Sc1ccccc1C#N,?,-9.5%,7.6%,-66.1*,-18.5%,?
CCOC(=O)c1cccc(NC(=O)c2cccs2)c1,23.1µM*,4.1%,?,-20.6,3.1%,14.6µM*
O=C(c1cnccn1)N1CCC2(CC1)CN(Cc1ccccc1)C2,3.6%,.,.,.,.,-0.2%
CCCOc1ccc(N2C(=O)CC(NCC(=O)OCC)C2=O)cc1 (stereo not given),14.4%,20.6%,.,26.6,-2.9%,-12.4%
O=C(c1ccncc1)N1CCCC(N2CCN(c3cccc(C(F)(F)F)c3)CC2)C1 (stereo not given),16.4µM*,-6.9%,17.1%,0.0,-8.7%,?
CCOC(=O)C1=C(N)Oc2cc(O)ccc2C1c1cccc(Cl)c1 (stereo not given),?,7.31µM*,0.0%,5.1,9.2µM*,?
O=C(C1CCCN(S(=O)(=O)c2cc(Cl)ccc2Cl)C1)N1CCOCC1 (stereo not given),-4.9%,-2.3%,-3.4%,19.3,1.5%,2.4%
Cc1nnc(NC(=O)CCS(=O)(=O)Cc2ccccc2)s1,10.3µM*,-0.1%,-5.5%,-0.9,23.3%,?
